High-throughput results (PubChem BioAssay)
POLB inh – qHTS Assay for Inhibitors of DNA Polymerase Beta | P06746 | Pol beta primer extension/strand displacement, fluorescence kinetic | Potency, µM (series often up to 114 µM), for the others: at the top dose activity change, negative = inhibition, usual class: inhibitors | 340,000 tested, 1.3% active | AID 485314, 2010; further: on the % scale 0 is the no-effect control and ±100 the full control effect
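Values derive from four-parameter Hill fits of normalized kinetic data: reads at 0 and 10 min following addition of 50 nM substrate to 10 nM Pol beta preincubated 15 min with compound.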
Pol iota inh – qHTS for Inhibitors of Polymerase Iota; DNA polymerase iota (Homo sapiens), Q9UNA4; Pol iota fluorescent replication assay, 10 min; Potency, µM (highest dose often 115 µM), without a hit: top-dose activity, negative = inhibition, hits mostly inhibitors; 390,000 tested, 1% active
Target sequence (Q9UNA4 whole entry, looked up): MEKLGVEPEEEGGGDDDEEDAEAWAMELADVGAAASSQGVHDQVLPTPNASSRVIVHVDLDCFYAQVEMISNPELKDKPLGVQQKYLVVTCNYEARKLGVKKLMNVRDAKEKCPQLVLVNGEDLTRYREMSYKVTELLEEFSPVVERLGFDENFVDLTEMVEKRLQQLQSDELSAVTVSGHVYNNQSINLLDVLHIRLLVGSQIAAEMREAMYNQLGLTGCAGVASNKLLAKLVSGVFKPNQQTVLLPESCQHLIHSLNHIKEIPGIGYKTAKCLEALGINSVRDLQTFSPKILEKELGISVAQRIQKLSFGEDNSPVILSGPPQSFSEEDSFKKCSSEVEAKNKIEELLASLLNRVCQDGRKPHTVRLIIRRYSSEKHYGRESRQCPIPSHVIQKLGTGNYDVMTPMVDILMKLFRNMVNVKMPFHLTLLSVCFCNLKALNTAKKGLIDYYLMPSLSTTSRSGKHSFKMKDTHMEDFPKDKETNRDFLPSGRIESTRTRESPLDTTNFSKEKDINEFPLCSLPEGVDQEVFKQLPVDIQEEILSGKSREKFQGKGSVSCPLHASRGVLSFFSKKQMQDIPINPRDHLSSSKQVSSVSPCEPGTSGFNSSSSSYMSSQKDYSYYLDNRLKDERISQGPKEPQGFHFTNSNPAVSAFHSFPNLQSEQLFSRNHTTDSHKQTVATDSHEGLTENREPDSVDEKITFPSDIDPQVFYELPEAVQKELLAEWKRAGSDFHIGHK
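Fluorescent replication assay read twice, at 0 min and 10 min after adding 50 nM (final) substrate. Enzyme (10 nM) and compounds were first incubated 15 min at room temperature; enzyme-free buffer wells were negative controls.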
Pol eta inh – qHTS for Inhibitors of Polymerase Eta; DNA polymerase eta (Homo sapiens), Q9Y253; 390,000 tested, 1.2% active; AID 588591, 2011; recombinant Pol eta, fluorescent DNA replication assay; Potency, µM (highest dose often 114 µM), for inactives: top-dose activity change, negative = inhibition, most hits filed as inhibitors; further: on the % scale 0 is the no-effect control and ±100 the full control effect
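Pol eta (10 nM) was preincubated with compounds for 15 min at room temperature, after which fluorescent replication substrate (50 nM final) was added to start the reaction. Fluorescence was read kinetically at 0 and 10 min.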
APE1 inh-1 – qHTS Assay for Inhibitors of the Human Apurinic/apyrimidinic Endonuclease 1 (APE1) | recombinant APE1, TAMRA/BHQ-2 abasic DNA cleavage fluorescence | 350,000 tested, 0.35% active | Potency, µM (titrated, usually from 65.8 µM), for inactives: at the highest dose activity change, negative = inhibition, actives largely listed as inhibitors;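 further: plate controls were vehicle for no effect and reference inhibitor for full effect; nearly all actives have a fitted effect of over 55% in size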
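Incision of a quenched TAMRA/BHQ-2 THF abasic-site duplex (50 nM) by 0.75 nM APE1, after 15 min compound preincubation, measured as fluorescence increase over three 60 s reads. Values normalized to buffer, DMSO and NSC13755 control wells.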
L3MBTL1 block – qHTS Assay for the Inhibitors of L3MBTL1 | Lethal(3)malignant brain tumor-like protein 1 (Homo sapiens), Q9Y468 | AlphaScreen L3MBTL1–H3K9me1 peptide binding | Potency, µM (top dose mostly 57.1 µM), for inactives: top-dose activity, negative = inhibition, hits mostly inhibitors | 230,000 tested, 0.66% active | AID 485360, 2010; further: on the % scale 0 is the no-effect control and ±100 the full control effect; nearly all actives have a fitted effect of over 60% in size
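AlphaScreen proximity signal between nickel-chelate acceptor and streptavidin donor beads (final 10 ug/mL) reports binding of 50 nM L3MBTL1 to 75 nM biotin-H3 K9me1 peptide; complex incubated with compounds 30 min at room temperature; cefsulodin titration as control.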
POLK inh – qHTS for Inhibitors of Polymerase Kappa; purified Pol kappa, fluorescent DNA synthesis assay, 10 min; Potency, µM (doses to about 107 µM), inactives show top-dose activity, negative = inhibition, usual class: inhibitors; 400,000 tested, 0.53% active; further: on the % scale 0 is the no-effect control and ±100 the full control effect
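Inhibition of 10 nM Pol kappa is measured by a fluorescent read-out at 0 and 10 min following addition of 50 nM substrate (final), with a 15-min room-temperature compound preincubation.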
DNA dye displace – Counterscreen for APE1 Inhibitors: Fluorescent Dye Displacement Assay. shares compounds with APE1 inh-1. Potency, µM (titrated, usually from 28.5 µM), without a hit: at the top dose activity change, negative = inhibition, most hits filed as inhibitors. DNA fluorescent dye displacement counterscreen, fluorescence. 480 tested, 7% active. AID 2564, 2010;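 further: loss of thiazole orange fluorescence as the dye is displaced from duplex DNA; 0% = ThO with dsDNA and no compound and -100% = ThO without dsDNA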
EndoIV counter – Counterscreen for APE1 Inhibitors: qHTS Assay for Inhibitors of Endonuclease IV | shares compounds with APE1 inh-1 | E. coli Endo IV, fluorogenic AP-site DNA cleavage | Potency, µM (highest dose often 27.1 µM), without a hit: top-dose activity change, negative = inhibition, actives largely listed as inhibitors | 560 tested, 4% active;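 further: plate controls were uninhibited enzyme wells for no effect and no enzyme buffer wells for full effect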
APE1 inh-2 – Confirmation qHTS Assay for Inhibitors of the Human Apurinic/apyrimidinic Endonuclease 1 (APE1); shares compounds with APE1 inh-1; purified APE1, fluorogenic abasic-site DNA cleavage; Potency, µM (highest dose often 57.1 µM), for inactives: top-dose activity change, negative = inhibition, actives largely listed as inhibitors; 750 tested, 44% active; further: on the % scale 0 is the no-effect control and ±100 the full control effect; nearly all actives have a fitted effect of over 30% in size
APE1 FP inh – qHTS FP-Based Assay for Inhibitors of the Human Apurinic/apyrimidinic Endonuclease 1 (APE1). Potency, µM (doses to about 28.5 µM), for inactives: at the highest dose activity, negative = inhibition, usual class: inhibitors. APE1 binding to TAMRA-labelled double-stranded DNA, fluorescence polarization displacement. shares compounds with APE1 inh-1. 480 tested, 7% active; further: on the % scale 0 is the no-effect control and ±100 the full control effect
* hit, by the source's call; u = inconclusive; x = no result shown; [ ] = dose if it differs, or a comment. Sampled rows, rich in hits. Any-hit rate of the full collection: about 2.5%. The call rests on the fitted dose curve; in most records, active means well fitted curve in the direction sought with a large enough effect; inconclusive means small, poorly fitted or top-dose-only effect, or another doubt; inactive means no such curve, though single readings can be large; an effect the other way counts as inactive or inconclusive. Potency means the concentration at half of the fitted maximal effect.

SMILES | POLB inh | Pol iota inh | Pol eta inh | APE1 inh-1 | L3MBTL1 block | POLK inh | DNA dye displace | EndoIV counter | APE1 inh-2 | APE1 FP inh
Cc1ccc(C(=O)N2CCCC2)cc1S(=O)(=O)N1CCCCC1 | u | -2.4% | -8.9% | 20.8% | x | -5.8% | x | x | x | x
Cn1cccc1CC(=O)N/N=C\c1ccccc1 | 0.4% | u | 1.6% | 1.6% | -11.7% | -5.6% | x | x | x | x
O=C1C(C=Nc2ccccc2)=C(O)c2ccccc21 | 40.9% | 19.5% | 10.2% | 8.8% | x | 0.1% | x | x | x | x
CCOC(=O)CNC(=O)CSc1nnc(-c2ccco2)n1Cc1ccco1 | -19.5% | 2.1% | -12.7% | 31.6µM* | 29.4% | -14.2% | u | 1.6% | -9.7%[24.4 µM] | -93.0%
CCOC(=O)N1CCN(C(=O)c2c(O)c3cccc4c3n(c2=O)CC4)CC1 | -20.3% | 13.0% | -13.8% | 39.8µM* | x | -16.4% | -14.3% | 2.0% | -10.1%[24.4 µM] | -0.7%
CCN(CC)CCCC(C)Nc1c2ccc(Cl)cc2nc2ccc(OC)cc12 (stereo not drawn) | 15.8µM* | 7.94µM* | u | 28.2µM* | x | 8.91µM* | x | 7.94µM* | 15.8µM* | x
CN(C)c1ccc(-c2cc(N(C)Cc3ccco3)ncn2)cc1 | x | x | x | -2.9% | x | -2.4%[60.1 µM] | x | x | x | x
CCOc1ccccc1-c1nnc2n1N=C(c1ccc(OC)c(OC)c1)CS2 | x | x | x | 10µM* | x | x | u | 97.4%[57.1 µM] | -13.5% | u
O=C(O)CSc1ncccc1C(=O)O | 11.3% | 21.7% | 3.5% | 1.8% | -29.4% | -4.8% | x | x | x | x
O=S(=O)(Nc1ccc(-c2ccc(N3CCCCCC3)nn2)cc1)c1cccc(C(F)(F)F)c1 | 17.9% | -27.8% | -6.1% | x | x | -15.8%[60.1 µM] | x | x | x | x
CN(CC(=O)NCCc1ccc(Cl)cc1)S(=O)(=O)c1ccc2c(c1)c(=O)n(C)c(=O)n2C | 13.5% | 16.4% | u | 2.2% | x | 10.6% | x | x | x | x
O=c1/c(=C/c2ccco2)sc2nc(-c3ccccc3Br)nn12 | 35.5µM* | u | 15.8µM* | 22.4µM* | u | 79.4µM* | -1.4% | 32.0% | u | -3.1%
CCOC(=O)COc1ccc2c(C)c(CCN(CC)CC)c(=O)oc2c1Cl | x | x | x | -8.0% | x | 4.7%[19.4 µM] | x | x | x | x
CCOC(=O)COc1nc(-c2ccc(C)cc2)cc(-c2ccco2)c1C#N | 0.4% | -0.3% | -15.9% | 6.8% | 3.9% | -3.0% | x | x | x | x
CN1C(=O)C(C)(C)N(C(=O)c2cccc([N+](=O)[O-])c2)c2ccccc21 | 8.9% | 44.8% | -14.5% | 27.3% | -1.3% | -4.2% | x | x | x | x
COC(=O)CCCC1=CC2=CC(=O)C(C)(OC(=O)c3cccs3)C(=O)C2=CN1Cc1ccco1 (stereo not drawn) | 50.1µM* | u | u | u | x | u | 1.9% | -1.6% | -11.5%[24.4 µM] | u
NS(=O)(=O)c1cc2c(cc1Cl)NCNS2(=O)=O | -9.8% | 11.9% | -22.5% | -2.9% | 0.4% | 2.7%[60.1 µM] | x | -3.1%[57.1 µM] | -16.6% | x
Cc1cc(C(=O)N/N=C/c2ccc(O)c(O)c2O)c(C)n1-c1ccccc1 | u | -17.9% | -26.4% | 4.47µM* | u | -17.9% | -10.4% | 30.0% | u | -87.3%
O=c1c(OC2OC(CO)C(O)C(O)C2OC2OC(CO)C(O)C(O)C2OC2OC(CO)C(O)C(O)C2O)c(-c2ccc(O)c(O)c2)oc2cc(O)cc(O)c12 (stereo not drawn) | u | 50.1µM* | u | u | x | 56.2µM* | -21.3% | 1.9% | 10µM* | u
Clc1ccccc1-c1nc(NCc2cccs2)c2ccccc2n1 | x | x | x | 7.94µM* | x | 31.6µM* | u | -87.2%[57.1 µM] | 15.8µM* | 38.4%[57.1 µM]
Cc1cc2c3c(cccc3n1)C(=O)c1ccccc1-2 | x | x | x | u | x | x | u | 6.3% | u | 2.51µM*
O=C(N/N=C/c1ccc2c(c1)OCO2)c1cc2ccccc2o1 | u | -1.9% | -0.9% | u | 0.6% | -15.5% | x | x | 39.8µM* | x
Cc1ccccc1NC(=O)Cc1nc(COC(=O)c2cc([N+](=O)[O-])ccc2NCCO)cs1 | x | -10.9% | -4.3% | -2.3% | -11.3% | -7.3% | x | x | x | x
Fc1ccc(N2N=C(c3cccs3)CC2c2ccccc2)cc1 (stereo not drawn) | 2.3% | 13.3% | u | 4.3% | x | -3.1% | x | x | -26.3% | x
COc1ccc2cc3cc(C(=O)NCc4ccc(C)cc4)oc3nc2c1 | 4.2% | 3.7% | -9.3% | x | x | -4.4% | x | x | x | x
O=C(CSc1nnnn1-c1ccccc1)NC(=O)NCc1ccco1 | 39.8µM* | 20µM* | 8.91µM* | 28.2µM* | x | u | u | 3.7% | u | u
COc1cc(C(C)=O)ccc1OC(=O)N1CCOCC1 | x | x | 8.8% | x | x | x | x | x | x | x
O=C(Nc1nc2nccc(-c3ccccc3)n2n1)c1ccccc1 | -19.5% | 40.2% | 6.9% | -10.6% | 8.8% | 1.9% | x | x | -23.6% | x
CCCCCCCCCCCCCC[C@@H](O)[C@@H](O)[C@@H](N)CO | x | x | x | -1.0% | x | u | x | x | x | x
O=C(O)c1cc2cc(F)ccc2[nH]1 | 19.4% | -9.6%[58.9 µM] | -4.2%[57.1 µM] | -3.2% | -0.6% | 8.3%[60.1 µM] | x | x | u | x
